The record followed here is PubChem BioAssay AID2845 (The Scripps Research Institute Molecular Screening Center, 2010).

Screen size: about 2,300 compounds; about 2,000 (87%) were called active. Rule as the data show it: active = activation above about 49%; inactive = the rest. The set was probably picked from earlier hits. These entries were drawn from the full list.

In the experiment the target is Aryl hydrocarbon receptor (Homo sapiens) (UniProt P35869). Kind of experiment: activators of human aryl hydrocarbon receptor reporter – cell-based, luminescence, luciferase reporter, confirmation (AID 2845).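 Also: HepG2 hepatoma cells carrying a DRE-driven firefly luciferase reporter; 0% = vehicle wells and 100% = reference agonist wells.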 The following applies: human cells, AHR-responsive luciferase reporter, at 9 µM, stronger effect = higher value.
Sequence of Aryl hydrocarbon receptor (Homo sapiens) (P35869 whole entry, looked up): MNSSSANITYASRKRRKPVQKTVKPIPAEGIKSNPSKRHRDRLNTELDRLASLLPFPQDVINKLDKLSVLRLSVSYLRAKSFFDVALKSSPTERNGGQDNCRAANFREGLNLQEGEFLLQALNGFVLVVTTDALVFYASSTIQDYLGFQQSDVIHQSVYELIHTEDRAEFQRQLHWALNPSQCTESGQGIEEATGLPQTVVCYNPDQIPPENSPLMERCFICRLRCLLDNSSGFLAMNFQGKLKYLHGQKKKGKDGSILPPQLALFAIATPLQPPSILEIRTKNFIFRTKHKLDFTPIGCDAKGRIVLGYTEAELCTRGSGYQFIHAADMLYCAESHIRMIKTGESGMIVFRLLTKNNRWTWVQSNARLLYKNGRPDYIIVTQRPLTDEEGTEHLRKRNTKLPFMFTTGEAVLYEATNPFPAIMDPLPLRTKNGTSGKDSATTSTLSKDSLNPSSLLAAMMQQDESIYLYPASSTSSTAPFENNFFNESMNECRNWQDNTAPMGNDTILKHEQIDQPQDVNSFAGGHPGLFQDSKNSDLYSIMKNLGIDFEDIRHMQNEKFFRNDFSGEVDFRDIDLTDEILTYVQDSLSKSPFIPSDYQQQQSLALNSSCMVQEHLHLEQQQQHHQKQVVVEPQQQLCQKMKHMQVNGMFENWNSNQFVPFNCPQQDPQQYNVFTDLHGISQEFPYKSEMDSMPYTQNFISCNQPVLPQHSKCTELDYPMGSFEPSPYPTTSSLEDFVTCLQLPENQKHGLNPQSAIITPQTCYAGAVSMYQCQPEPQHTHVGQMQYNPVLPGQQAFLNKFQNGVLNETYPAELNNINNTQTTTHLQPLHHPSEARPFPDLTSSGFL
In the case of `CCn1c2ccccc2c2cc(NC(=O)C/C(C)=N/NC(=O)c3ccccc3N)ccc21`, the activation is 61.5% (active).

For the molecule `C=CCOc1c(Br)cc(/C=N\n2nnnc2N)cc1OC`, the activation is 77.9% (active). For `O=C(CCCCn1c(=O)[nH]c2ccccc2c1=O)NCc1ccc2c(c1)OCO2`, the activation is 56.1% (active). As for `Cc1nc2sc(C(=O)c3ccccc3)c(N)c2c2c1CCCC2`, the activation was 97.5% (active). Turning to `Cc1cccc(N=Nc2c(O)[nH]c3ccc(F)cc23)c1`, the activation is 147% (active).

Regarding `COc1cccc(-c2nc3cc(C)ccc3o2)c1`, the activation is 47% (active). Then `CN(C)S(=O)(=O)Oc1ccccc1C(=O)Nc1ccccc1Cl`, with 99.1% (active); and `CC(C)n1cnc2c(Nc3cccc(Cl)c3)nc(N(CCO)CCCO)nc21`, with 11.4% (inactive).

Consider `Cn1nc(-c2ccc(Cl)cc2)c2cc(C(=O)NCc3ccco3)sc21`, for which the activation was 148% (active). Then `Brc1ccc(C2CC(c3ccccc3)=Nc3ccccc3N2)cc1` (stereo not given), with 80.8% (active); and `N#C/C(=C(/O)COc1cccc2ccccc12)c1nc2ccccc2[nH]1`, with 84.1% (active). For `NNc1nc2c(Cl)cccc2s1`, the activation was 57.5% (active). For the molecule `COc1ccc(C2NC(=O)c3ccccc3N2)cc1` (stereo not given), the activation was 39.3% (inactive). Take `Cc1nn(Cc2ccc(Cl)cc2)c(Cl)c1/C=N/NC(=O)c1cccnc1`: the activation was 74.2% (active).

As for `OCCNc1nc(Nc2ccc(Cl)c(Cl)c2)nc2ccccc12`, the activation was 83.8% (active). In the case of `COc1cc(CNCc2ccc3c(c2)OCO3)c([N+](=O)[O-])cc1OC`, the activation was 87.3% (active). Then `O=C(N/N=C/c1ccco1)c1ccc(C(=O)N/N=C/c2ccco2)o1`, with 73.2% (active); and `O=C(Nc1cccc(Cl)c1)C1CCCN(c2cnccn2)C1` (stereo not given), with 73% (active); and `O=C(CSc1cccc2cccnc12)N/N=C/c1cccnc1`, with 21.4% (inactive). Turning to `CCn1c(NC(=O)c2nn(C)cc2Br)nc2ccccc21`, the activation was 70.7% (active). The value for `O=C(Nc1cccc(Br)c1)c1ccc2snnc2c1` was 74.4% (active); that for `CCC(C)NCC(=O)Nc1ccc([N+](=O)[O-])cc1C(=O)Nc1ccccc1F` (stereo not given) was 88.2% (active).

Consider `COc1ccccc1Nc1ncnc2c1oc1ccccc12`, for which the activation is 132% (active). For the molecule `Cc1cccc(NC(=O)c2ccc3ccccc3n2)n1`, the activation was 128% (active).

As for `Cn1c(C(=O)NCCc2ccsc2)cc2c(=O)n(C)c3ccccc3c21`, the activation was 65.4% (active). `COc1ccc2nc(Nc3nc(-c4ccncc4)cs3)sc2c1`: the activation was 101% (active). As for `COc1cc(NC(=O)c2ccc(-c3csc(C)n3)cc2)c(OC)cc1Cl`, the activation was 119% (active).

As for `O=C(Nc1cc(S(=O)(=O)Nc2ccc(Cl)cc2)ccc1O)c1ccc(F)cc1F`, the activation is 103% (active).

`COc1ccccc1NC(=O)C1=C(C)NC2=C(C(=O)CCC2)C1c1ccc(C)o1` (stereo not given): the activation was 110% (active). As to `O=C(N/N=C/c1c[nH]c2ccccc12)c1cc2ccccc2o1`, the activation is 42.3% (inactive).
